The results in this text go back to PubChem BioAssay AID2417 (National Center for Advancing Translational Sciences (NCATS), 2010).

Among all 140,000 compounds or so, about 4,300 (3.1%) were called active. Inconclusive results (about 21%) are left out. This is one part of a sample in which actives are shown more often than they occur. Unmarked numbers belong to inactive results.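 Rule for the calls: active = readout at or below -70, meaning at least 70% loss of cells showing the perinucleolar compartment, a nuclear body marking cancer cells; inconclusive = readout between -30 and a set limit; inactive = the rest.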

The experiment can be described thus: High Content Assay for Compounds that inhibit the Assembly of the Perinucleolar Compartment.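 Note: plate controls were DMSO wells for no effect and camptothecin positive control wells for full effect.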 The settings on record: PC3M PTB-GFP, PNC prevalence imaging, 16 h; at 10 µM; active compounds read low. The source says:
High Content Assay for Compounds that inhibit the Assembly of the Perinucleolar Compartment NIH Chemical Genomics Center [NCGC] NIH Molecular Libraries Probe Centers Network [MLPCN] MLPCN Grant: MH082371-01A2 Assay Submitter (PI): Sui Huang, Northwestern University, Feinberg School of Medicine, Cell and Molecular Biology, Chicago, Illinois. The perinucleolar compartment (PNC) is a non-membrane-bound nuclear subdomain that is associated with but structurally distinct from the nucleolus. The PNC is a heritable trait, in which the number of PNCs per cell in daughter cells often mimics that of their mother cells. The PNC is heterogeneous in shape, is stable through interphase, disassembles during mitosis, and reassembles in early G1. The PNC is concentrated with newly synthesized RNA polymerase III (pol III) RNAs (MRP RNA, RNAse P H1 RNA, hY RNAs[hY1, 2, 5], Alu RNA, and SRP [7SL] RNA) and RNA binding proteins (nucleolin, PTB, CUG-BP, KSRP, Raver1, Raver2, and Rod). […] Extensive in vitro studies have shown that the PNC is unique to tumor cells and preferentially forms in tumor cells derived from solid tissues. Examination of cancer cell lines from various origins and malignant capacities has shown that PNC prevalence correlates with the malignancy of tumors and has the potential to be developed as a pan-cancer prognostic marker. […] Although the PNC is associated with a DNA locus and a handful of components have been identified, much remains to be investigated regarding the structure and function of the PNC and its mechanistic link to cancer. We have previously shown that PNC prevalence reduction is a valid strategy to identify compounds that can be used to study the structure and function of the PNC. It is necessary, however, to create a screening platform that is able to test a large number of compounds in an automated fashion. Here we report the development and robustness of an automated whole-cell phenotypic image-based screening assay that is capable of identifying such compounds.
PNC High Content Imaging Assay Procedure: 1. Cells at a density of 75-90% confluency in T175 flasks were harvested using 7 ml TrypLE Express cell dissociation reagent. After dissociation (5 minutes room temperature incubation) 10 ml of complete media was added to the TrypLE/cell suspension. The liquid was transferred to a 50 ml Conical tube and cells were pelleted at 1000 RPM for 5 min. Supernatant was removed and cells were resuspended to a final density of 150-200 cells/ul in complete media. 2. Cells were plated in 5 ul volume (750-1000 cells/well) into 1536 well Black uclear Aurora Low Base plates and allowed to recover and adhere at 37 C in a humidified 5% CO2 incubator for 4 hours. 3. After 4 hour incubation, compound libraries (23 nl of […] in columns 5-48) were transferred to the plates in duplicate using a 1536 well pintool. Camptothecin positive control (59 uM final) was added to column 2 and 1:3 dilutions of camptothecin was added to column 3. DMSO negative controls were present in columns 1 and 4. 4. After a 16 hour incubation in the 37 C incubator, cells were fixed by the addition of 4 ul of 6% EM grade paraformaldehyde (containing 0.1% triton X 100) directly to the cells. The plates were incubated at room temperature for 20 minutes. The liquid was removed using a 32 channel Kalypsys aspirator and the fixed cells were washed twice with 5 ul PBS followed by a final addition of 5 ul PBS containing 1 ug/ml Hoechst 33342. 5. Fixed plates were sealed and sotred at 4C until imaged. 6. Plates were imaged on an InCell 1000 automated microscope using a 20 x objective, a standard FITC filter set, no camera binning, and an exposure time of ~100-150 msec/well. 7. Data analysis. PNC prevalence was determined using the Multitarget analysis module from InCell Workstation software (V3.5 ) and analysis was run on a quad core workstation using the Incell Developer Toolbox (V1.7). […]
As for `CN(C)C(=O)Oc1cc(=O)n2c3c(cccc13)CCC2`, the activity change (PNC), negative = inhibition was 23.5%.
With `C=CCn1c(O)c(/C=N/N2CCOCC2)c(=O)[nH]c1=S` the figure was 60.9%; with `c1cc2c(cc1CCNC1CCCCCC1)OCO2`, -119% (active); with `O=C1N=c2ccccc2=C/C1=C\c1c(O)[nH]c(=S)[nH]c1=O`, -19.2%.
As to `CCCCCn1c(=O)c(C(=O)Nc2c(C)n(C)n(-c3ccccc3)c2=O)c(O)c2ccccc21`, the activity change (PNC), negative = inhibition was -20.3%.
Take `CC1=C(C(=O)Nc2ccccc2)SCCO1`: the activity change (PNC), negative = inhibition is -98% (active).
Under `CC(C(=O)Nc1ccc(Cl)cc1Cl)N1CC=C(c2ccccc2)CC1` (stereo not given) stands 38%; under `Cc1ccc(-n2c(-c3ccc([N+](=O)[O-])cc3)nc3ccccc3c2=O)cc1`, -17%; under `OC(CNC1CCCCC1)c1ccccc1` (stereo not given), 38.6%.
`Cc1ccc2c(c1)C1CN(C)CCC1N2C(=O)Cn1nnc(-c2ccccc2F)n1` (stereo not given): the activity change (PNC), negative = inhibition is -101% (active).
Turning to `COc1ccc(-c2nc(CS(=O)CC(=O)N3CCC4(CC3)OCCO4)c(C)o2)cc1` (stereo not given), the activity change (PNC), negative = inhibition was -14.2%.
For the compound `O=C1NC(=O)N(c2ccc(F)cc2)C(=O)/C1=C/c1ccc2c(c1)CCCN2Cc1ccccc1`, the activity change (PNC), negative = inhibition was -20.7%.
Regarding `Cc1ccnc(-n2c(C)cc(/C=C3\C(=O)NC(=S)N(C)C3=O)c2C)c1`, the activity change (PNC), negative = inhibition is -11.7%.
As for `CN(C)CC1CCCCC1OC(=O)c1ccc(Cl)c(Cl)c1` (stereo not given), the activity change (PNC), negative = inhibition is -10.5%.
In the case of `O=C(CCCn1c(=O)[nH]c2cc(Cl)ccc2c1=O)N1CCC2(CC1)OCCO2`, the activity change (PNC), negative = inhibition was 44%.
With `Cc1ccc(Cn2c(C)c3cnn(CC(=O)N4CCC5(CC4)OCCO5)c(=O)c3c2C)cc1` the figure was -100% (active); with `CCOC(=O)C(O)(c1ccc(N=Cc2ccccc2O)c(C)c1)C(F)(F)F` (stereo not given), -11.8%; with `Cc1cccc(OP(=O)(Oc2cccc(C)c2)OC(c2ccccc2)C(F)(F)F)c1` (stereo not given), -3.33%.
Take `O=C1NC(=O)C(CCc2ccccn2)(Cc2cccc(Cl)c2Cl)C(=O)N1c1ccc(Br)cc1` (stereo not given): the activity change (PNC), negative = inhibition was -14.3%.
`CN1CCN(c2cc(N3CCNCC3)ccc2[N+](=O)[O-])CC1`: the activity change (PNC), negative = inhibition is 12.6%.
As to `CC(C)N(CC#CCC1(O)c2ccccc2-c2ccccc21)C(C)C`, the activity change (PNC), negative = inhibition was 48.8%.
Consider `Cc1ccc(-n2c(C)cc(/C=C3\C(=O)NC(=O)N(C)C3=O)c2C)cc1C`, for which the activity change (PNC), negative = inhibition is 23.8%.
`CC(=NCc1ccc2c(c1)OCO2)c1c(O)[nH]c(=O)[nH]c1=O`: the activity change (PNC), negative = inhibition was -17.3%.
Under `CNC(=S)N/N=C1\C2CN3CCN(C2)CC1(c1ccccc1)C3` stands -18.5%.
With `CCCCCn1c(=O)c(C(=O)NCc2ccccn2)c(O)c2ccccc21` the figure was -112% (active).
